# Laboratory results as given in PubChem BioAssay.
# Activity calls are given as the source filed them.
# What was measured:
# [1] = tested on: Human papillomavirus type 1a protein E7 (residues 44-93); assay: small molecules binding HPV E7 44-93 – biochemical, small-molecule microarray, residues 44-93, 635 nm fluorescence, primary screen (AID 1108); settings: fluorescence 635 nm, higher = more signal;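 further: E7 fragment applied at 1 µg/mL in TBST for 1 h at 4 C; score combines spot fluorescence with its signal to noise ratio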
# [2] = hepatitis C replication reporter changes, two-sided – Huh7 cells, luciferase reporter, HCV replication inhibitor project, primary screen (AID 1109); settings: Huh7 HCV replicon luciferase reporter, 48 h; higher = more signal;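 further: huh7 hepatoma cells harbouring a luciferase neomycin HCV replicon reporter; luciferase luminescence as measure of HCV replicon replication; test concentration not given here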
# [3] = target: Left-right determination factor 2 (Homo sapiens) (UniProt O00292); assay: small molecules binding LEFTY2 protein – biochemical, small-molecule microarray, 635 nm fluorescence scan, primary screen (AID 1110); settings: higher = more signal
# Left-right determination factor 2 (Homo sapiens), sequence (O00292 whole entry, looked up): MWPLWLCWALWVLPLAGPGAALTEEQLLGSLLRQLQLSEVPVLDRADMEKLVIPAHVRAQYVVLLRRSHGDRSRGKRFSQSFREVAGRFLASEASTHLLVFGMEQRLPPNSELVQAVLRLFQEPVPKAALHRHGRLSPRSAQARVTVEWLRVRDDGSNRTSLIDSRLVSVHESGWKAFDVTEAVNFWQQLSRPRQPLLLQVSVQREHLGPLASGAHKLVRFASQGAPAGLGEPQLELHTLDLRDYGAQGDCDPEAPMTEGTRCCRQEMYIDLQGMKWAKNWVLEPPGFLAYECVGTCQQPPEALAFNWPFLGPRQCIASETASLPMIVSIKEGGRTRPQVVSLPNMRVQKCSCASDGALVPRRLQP
# [4] = target: Calmodulin-1 (Homo sapiens) (UniProt P0DP23); assay: small molecules binding calmodulin-1 with EGTA – biochemical, small-molecule microarray, Cy5-labelled CALM1, profiling panel (AID 1111); settings: Cy5-CALM1 binding fluorescence, higher = more signal;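 further: labelled calmodulin applied in Tris saline Tween buffer holding calcium plus EGTA and DTT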
# [5] = target: Calmodulin-1 (Homo sapiens) (UniProt P0DP23); assay: small molecules binding Ca-loaded calmodulin-1 – biochemical, small-molecule microarray, Cy5-labelled CALM1, plus calcium, artefact control for SMM control-protein annotation, profiling panel (AID 1112); settings: Cy5-CALM1 binding fluorescence, higher = more signal;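 further: score merges spot fluorescence with signal to noise from triplicate slides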
# [6] = probe aWnt5a binding to arrayed compounds – biochemical, biotinylated probe, 635/667 nm fluorescence, primary screen (AID 1113); settings: small-molecule microarray, higher = more signal;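 further: score merges 667 nm fluorescence intensity with signal-to-noise per printed feature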
# [7] = probe aShh binding to arrayed compounds – biochemical, biotinylated probe, 635/667 nm fluorescence, primary screen (AID 1114); settings: small-molecule microarray, higher = more signal;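 further: probe is biotin-labelled aShh protein from a stem cell growth factor screen; measures binding of labelled protein to compounds printed on the slide; score merges feature fluorescence at 667 nm with signal-to-noise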
# [8] = probe aNog binding to arrayed compounds – biochemical, biotinylated probe, 635/667 nm fluorescence, primary screen (AID 1115); settings: small-molecule microarray, higher = more signal;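 further: probe is biotinylated aNog protein used at 0.15 µg/mL for 1 h at 4 C; z-score combines 667 nm fluorescence of each spot with its signal to noise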
# [9] = target: Torsin-1A-interacting protein 1 (Homo sapiens) (UniProt Q5JTV8); assay: compound microarray binding of lysate hLAP1 – cell lysate, small-molecule microarray, COS7 lysate, 635/667 nm fluorescence, primary screen (AID 1116); settings: 635 nm fluorescence, higher = more signal
# Torsin-1A-interacting protein 1 (Homo sapiens), sequence (Q5JTV8 whole entry, looked up): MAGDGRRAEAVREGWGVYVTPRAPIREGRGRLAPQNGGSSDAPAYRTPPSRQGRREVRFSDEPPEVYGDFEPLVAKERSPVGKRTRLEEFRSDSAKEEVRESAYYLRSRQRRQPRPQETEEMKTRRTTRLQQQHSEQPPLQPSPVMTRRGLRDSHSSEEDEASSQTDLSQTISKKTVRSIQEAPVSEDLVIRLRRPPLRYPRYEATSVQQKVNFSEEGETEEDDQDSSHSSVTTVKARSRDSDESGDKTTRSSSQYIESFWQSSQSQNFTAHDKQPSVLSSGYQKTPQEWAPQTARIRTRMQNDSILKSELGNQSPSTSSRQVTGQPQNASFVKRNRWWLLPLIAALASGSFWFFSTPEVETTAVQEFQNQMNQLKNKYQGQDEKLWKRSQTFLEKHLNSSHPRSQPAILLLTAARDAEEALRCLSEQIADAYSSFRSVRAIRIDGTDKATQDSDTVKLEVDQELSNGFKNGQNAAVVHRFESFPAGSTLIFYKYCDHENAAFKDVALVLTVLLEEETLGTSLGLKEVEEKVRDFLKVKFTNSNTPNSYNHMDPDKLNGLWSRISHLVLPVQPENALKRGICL
# [10] = target: Alpha-bungarotoxin (Bungarus multicinctus) (UniProt P60615); assay: compounds binding labelled alpha-BTX control protein – biochemical, small-molecule microarray, Alexa647 label, 635/667 nm fluorescence, artefact control for SMM control protein annotation, profiling panel (AID 1117); settings: alpha-BTX-A647 binding fluorescence, higher = more signal
# Alpha-bungarotoxin (Bungarus multicinctus), sequence (P60615 whole entry, looked up): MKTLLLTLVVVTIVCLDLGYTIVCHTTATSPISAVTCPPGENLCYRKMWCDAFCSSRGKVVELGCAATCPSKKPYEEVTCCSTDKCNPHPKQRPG
# Albumin (Bos taurus) = Albumin (Bos taurus) (UniProt P02769); assay: compounds binding labelled BSA control protein – biochemical, small-molecule microarray, Alexa647 label, 635/667 nm fluorescence, artefact control for SMM control protein annotation, profiling panel (AID 1118); settings: BSA-A647 binding, fluorescence 635 nm, higher = more signal;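 further: score merges 667 nm emission intensity and signal-to-noise per printed compound spot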
# Albumin (Bos taurus), sequence (P02769 whole entry, looked up): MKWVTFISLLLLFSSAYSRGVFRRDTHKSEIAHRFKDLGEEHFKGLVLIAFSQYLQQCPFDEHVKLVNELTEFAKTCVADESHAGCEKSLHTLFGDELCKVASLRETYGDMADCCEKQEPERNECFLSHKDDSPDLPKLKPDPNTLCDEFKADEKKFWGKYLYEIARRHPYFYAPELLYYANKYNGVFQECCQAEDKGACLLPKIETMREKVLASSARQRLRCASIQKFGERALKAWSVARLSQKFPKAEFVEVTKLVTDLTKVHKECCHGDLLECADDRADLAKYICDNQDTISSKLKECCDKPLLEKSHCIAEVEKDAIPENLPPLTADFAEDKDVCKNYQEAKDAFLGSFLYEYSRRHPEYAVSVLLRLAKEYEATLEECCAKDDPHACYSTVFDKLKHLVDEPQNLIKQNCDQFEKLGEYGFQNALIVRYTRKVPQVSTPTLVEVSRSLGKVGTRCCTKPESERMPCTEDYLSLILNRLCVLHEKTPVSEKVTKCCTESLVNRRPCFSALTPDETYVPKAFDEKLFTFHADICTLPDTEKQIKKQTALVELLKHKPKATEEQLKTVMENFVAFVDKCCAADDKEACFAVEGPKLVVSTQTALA
# [11] = probe aXIP binding to arrayed compounds – biochemical, NeuroSMM set, 635/667 nm fluorescence, primary screen (AID 1119); settings: small-molecule microarray, higher = more signal, called active from +8 up or from −8 down;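 further: probe is the protein aXip251-270 applied at 1 µg/mL to compound-printed slides; binding of probe to printed compounds measured as 667 nm fluorescence plus signal to noise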
# [12] = probe aNOTCH3 binding on compound microarray – biochemical, small-molecule microarray, 635/667 nm fluorescence, primary screen (AID 1120); settings: higher = more signal;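 further: probe is a biotin-tagged antibody raised against NOTCH3 rather than NOTCH3 protein; score merges spot fluorescence near 667 nm with spot signal to noise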
# [13] = probe aNOTCH2 binding on compound microarray – biochemical, small-molecule microarray, 635/667 nm fluorescence, primary screen (AID 1121); settings: higher = more signal;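 further: score merges feature fluorescence read at 667 nm with its signal to noise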
# [14] = target: Carbonic anhydrase 2 (Homo sapiens) (UniProt P00918); assay: compounds binding carbonic anhydrase 2 – biochemical, small-molecule microarray, Alexa647-labelled CAII, profiling panel (AID 1122); settings: CAII-A647 binding fluorescence, higher = more signal
# [15] = COS7 lysate on small-molecule microarray, probe aHis, 635 nm (AID 1123); settings: COS7 cell lysate, fluorescence, higher = more signal;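 further: z-score combines 667nm fluorescence intensity with signal-to-noise per printed compound spot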
# [16] = probe aLAP1 signal on lysate-treated microarray – cell lysate, small-molecule microarray, COS7 lysate, primary screen (AID 1124); settings: probe aLAP1, fluorescence, higher = more signal;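 further: lysate comes from COS7 cells expressing LAP1 and is applied at 0.3 µg/mL; score merges spot fluorescence near 667 nm with signal-to-noise over triplicate slides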
# Sam68 (KHDRBS1) = assay: compounds binding KHDRBS1 protein – biochemical, small-molecule microarray, 635 nm fluorescence, primary screen (AID 1125); settings: higher = more signal;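 further: score merges 667 nm channel intensity with signal to noise over triplicate slides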
# [17] = tested on: Chordin-like protein 2 (CHRDL2); assay: compounds binding chordin-like 2 – biochemical, small-molecule microarray, 635 nm fluorescence, primary screen (AID 1126); settings: fluorescence 635 nm, higher = more signal;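 further: printed compound slides probed with Chrdl2 protein at 4 µg/mL for 1 h at 4 C; score merges 667 nm emission intensity with signal to noise over three replicate slides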
# [18] = target: Concanavalin-A (Canavalia ensiformis) (UniProt P02866); assay: compounds binding concanavalin A lectin – biochemical, small-molecule microarray, Alexa647 label, 635 nm, artefact control for SMM control protein annotation, primary screen (AID 1127); settings: ConA-A647 binding fluorescence, higher = more signal;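 further: z combines 667 nm emission intensity with signal-to-noise across three replicate slides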
# Concanavalin-A (Canavalia ensiformis), sequence (P02866 whole entry, looked up): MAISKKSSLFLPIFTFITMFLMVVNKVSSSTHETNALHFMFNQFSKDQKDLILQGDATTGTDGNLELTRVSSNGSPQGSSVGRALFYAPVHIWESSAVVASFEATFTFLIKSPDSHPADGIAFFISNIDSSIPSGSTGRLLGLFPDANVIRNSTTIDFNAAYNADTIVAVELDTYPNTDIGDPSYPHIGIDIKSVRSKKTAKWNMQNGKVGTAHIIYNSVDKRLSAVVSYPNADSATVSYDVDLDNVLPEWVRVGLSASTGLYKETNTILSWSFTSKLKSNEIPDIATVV
SMILES,composite z-score [1],z-score [2],composite z-score [3],composite z-score [4],composite z-score [5],composite z-score [6],composite z-score [7],composite z-score [8],composite z-score [9],composite z-score [10],composite z-score (Albumin (Bos taurus)),composite Z-score [11],composite z-score [12],composite z-score [13],composite z-score [14],composite z-score [15],composite z-score [16],composite z-score (Sam68 (KHDRBS1)),composite z-score [17],composite z-score [18]
COc1ccc(O[C@H]2C=C[C@@H](c3ccccc3)O[C@@H]2COC(=O)CCC(C)=NO[C@@H](C)c2cc(-c3c(C)cc(C)cc3C)no2)cc1,-1.13,-1.15,-0.965,-0.977,-0.55,-0.194,0.255,-0.0207,-1.16,-0.707,-0.0567,-0.314 (inactive),-0.187,-0.153,-0.505,-0.451,-0.522,-0.822,-0.654,-1.63
COc1cccc([C@H]2Oc3ccc(OC)cc3C(=NOC(C)CN3CCCc4nc(C)c(C)cc43)[C@@H]2O)c1 (stereo not given in full),-0.508,-1.12,0.37,-0.789,-0.582,-0.0286,0.151,-0.135,0.74,-0.618,-0.605,0.904 (inactive),0.119,-0.0527,0.431,0.298,0.532,1.14,0.414,-1.16
CC(C)=NOCc1ccc(-c2cc(-c3ccccc3)no2)cc1,-0.0501,-0.115,0.384,-0.555,-0.498,-0.0701,-0.214,-0.139,0.0444,-0.0299,-0.205,-0.0363 (inactive),-0.0984,-0.169,-0.145,-0.676,0.0863,0.059,0.14,0.0293
C=CC[C@@H]1C=C[C@H](ON=C[C@@H](OC)[C@H](C)C=CCC(=O)OC)[C@@H](CO)O1,0.241,-0.581,0.283,-0.67,-1.65,-0.0222,-0.0035,-0.526,0.848,-0.741,-0.286,0.0176 (inactive),0.062,-0.0242,0.131,0.336,-0.108,0.496,0.075,-0.225
